Screens as filed in PubChem BioAssay.
Shown are actives, neighbours in structure and some others; about 0.39% of the full set was active somewhere.
AT treatment: qHTS Assay for Identifying a Potential Treatment of Ataxia-Telangiectasia; F2112 A-T fibroblasts, KAP-1 phosphorylation AlphaLISA; neocarzinostatin DNA damage 30 min before lysis; Potency, µM (doses to about 57.5 µM), for inactives: top-dose activation, usual class: activators; 320,000 tested, 0.19% active; AID 485349, 2010; note: potency is the fitted concentration of half-maximal effect; % of control where 0% means no effect; nearly all actives have a fitted effect of over 45% in size
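hTERT-immortalized A-T patient fibroblasts (F2112), 500 cells/well in OPTI-MEM, 1% FBS, got compounds for 60 min, then NCS for 30 min at 37C. Lysates were then assayed for phospho-KAP-1 by AlphaLISA (anti-pKAP1 donor, anti-KAP1 acceptor beads), 6 hr at 25C.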
TRPV1 agonist: HTS Assay for Compounds that Act as Agonists of the Vanilloid Receptor 1; TRPV1-expressing cells, Fluo-8 calcium influx, agonist mode; AID 540275, 2011; activation, % at 8.33 µM; 320,000 tested, 0.19% active; in the data active = activation above about 80%; inconclusive = between about 30% and that limit; note: 0% is about no effect
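Fluo-8 calcium influx in TRPV1-expressing cells, kinetic read (ex 480/em 520 nm). Compound added and read 3 min for agonist activity, followed by capsaicin at EC20 final and 2 min further read for enhancement.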
TRPV1 PAM: HTS Assay for Compounds that Act as Potentiators of the Vanilloid Receptor 1. Transient receptor potential cation channel subfamily V member 1 (Homo sapiens), Q8NER1. TRPV1-expressing cells, Fluo-8 calcium influx, capsaicin EC20 potentiation. potentiation, % at 8.33 µM. 320,000 tested, 0.02% active; in the data active = potentiation above about 80%; inconclusive = between about 30% and that limit; note: 0% is about no effect
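Fluo-8 calcium influx in TRPV1-expressing cells, kinetic read (ex 480/em 520 nm). Compound added and read 3 min for agonist activity, followed by capsaicin at EC20 final and 2 min further read for enhancement.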
Apoferritin bind: qHTS Assay for Identification of Novel General Anesthetics | AID 485281, 2010 | Potency, µM (titrated, usually from 77.5 µM), without a hit: top-dose activity change, negative = displacement, most hits filed as inhibitors | apoferritin/1-aminoanthracene competitive binding, fluorescence | 350,000 tested, 0.074% active | Ferritin light chain (Equus caballus), P02791; note: potency is the fitted concentration of half-maximal effect; % is set by controls: 0 for no effect and ±100 for the full control effect; nearly all actives have a fitted effect of over 20% in size
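Probe: 1-aminoanthracene (50% saturated, PBS). Protein: horse-spleen apoferritin, 10 uM. Incubation: 10 min, room temperature. Detection: 380 nm excitation, 535 nm emission. Analysis: normalized response, four-parameter Hill.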
CBFb RUNX1 block: qHTS Assay for Compounds Blocking the Interaction Between CBF-beta and RUNX1 for the Treatment of Acute Myeloid Leukemia | Potency, µM (highest dose often 59.8 µM), without a hit: at the top dose activity, negative = inhibition, usual class: inhibitors | AlphaScreen CBFb-His/RUNX1-biotin binding, biochemical | 230,000 tested, under 10 active | Runt-related transcription factor 1 (Homo sapiens) + Core-binding factor subunit beta …; note: % of control where 0% means no effect
Target sequence (Q01196 whole entry, looked up): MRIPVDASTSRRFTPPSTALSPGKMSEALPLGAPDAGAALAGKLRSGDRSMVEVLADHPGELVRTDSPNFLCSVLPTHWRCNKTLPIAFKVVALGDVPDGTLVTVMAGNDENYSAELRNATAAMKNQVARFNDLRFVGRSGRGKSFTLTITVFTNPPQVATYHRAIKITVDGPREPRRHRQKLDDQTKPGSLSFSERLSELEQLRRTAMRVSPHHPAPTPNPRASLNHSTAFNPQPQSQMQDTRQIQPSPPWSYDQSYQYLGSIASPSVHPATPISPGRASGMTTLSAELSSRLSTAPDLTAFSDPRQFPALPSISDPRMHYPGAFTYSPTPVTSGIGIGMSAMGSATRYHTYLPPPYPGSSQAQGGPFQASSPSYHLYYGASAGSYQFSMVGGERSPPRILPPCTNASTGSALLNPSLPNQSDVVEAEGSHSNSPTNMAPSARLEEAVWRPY
Target sequence (Q13951 whole entry, looked up): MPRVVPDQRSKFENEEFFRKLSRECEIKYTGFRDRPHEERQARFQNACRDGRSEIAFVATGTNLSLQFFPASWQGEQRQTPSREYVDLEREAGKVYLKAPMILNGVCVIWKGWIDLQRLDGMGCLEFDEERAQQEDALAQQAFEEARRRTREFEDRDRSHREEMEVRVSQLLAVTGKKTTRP
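AlphaScreen proximity signal reports loss of binding between His-tagged CBF-beta and biotin-labelled RUNX1, each at 30 nM. Proteins are pre-associated for 20 minutes, compounds added for 15 minutes, then beads for 90 minutes, all at ambient temperature.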
* hit, by the source's call; ? = inconclusive; nt = not tested or not shown; [ ] = dose if it differs, or a comment. Unless noted, calls come from the whole dose curve; as a rule, active = well fitted curve in the direction sought with a large enough effect; inconclusive = small, poorly fitted or top-dose-only effect, or another doubt; inactive = no such curve, though single readings can be large; an effect the other way counts as inactive or inconclusive.

SMILES	AT treatment	TRPV1 agonist	TRPV1 PAM	Apoferritin bind	CBFb RUNX1 block
COc1ccc(Nc2cc(C)nc3ccc(OC)cc23)cc1	-1%	-9	-1	-10%	nt
CCCn1nc(NC(=O)C2CCCO2)c2cc3ccc(C)cc3nc21 (stereo not drawn)	25µM*	?	-14	83%	29%
O=C(CNC(=O)c1ccc2c(c1)OCCO2)N/N=C/c1cccc(Br)c1	6%	-2	14	5.6µM*	-15%
Cc1ccc(C(=O)NCC(=O)OCC(=O)NC(C)C2CC3CCC2C3)cc1 (stereo not drawn)	1%	-4	12	nt	nt
Cn1cccc1/C=C(/C#N)C(N)=S	-14%	-5	6	8%	-18%
Cc1ccc(N2C(=O)C3N=NN(CC(=O)N4N=C(c5ccccc5)CC4c4ccccc4)C3C2=O)cc1 (stereo not drawn)	4%	-18	84*	-18%	-13%
O=C(C1=C[C@H](c2ccccc2)C[C@H](OCc2ccc(CO)cc2)O1)N1CCN(Cc2ccccc2)CC1	-15%	?	-15	-7%	4%
O=C(CC1C(=O)NCCN1Cc1cccc(F)c1F)NCCCC1CCCC1 (stereo not drawn)	17%	11	5	32µM*	nt
Cc1ccc(NCc2ccc([N+](=O)[O-])s2)cc1	6%	0	8	16µM*	nt
CCc1ccc(NC(=O)CNCc2ccc(OC)c(OC)c2)cc1	0.71µM*	85*	-17	-4%	nt
ICCc1ccccc1	nt	nt	nt	nt	4%[21.7 µM]
CC[C@H](C)[C@H](N)C(=O)N[C@@H](CCCNC(=N)N)C(=O)N[C@@H](CCC(N)=O)C(=O)NCC(=O)N1CCC[C@H]1C(=O)N[C@@H](CCCCN)C(=O)N[C@@H](CCC(=O)O)C(=O)N1CCC[C@H]1C(=O)N[C@@H](Cc1ccccc1)C(=O)N[C@@H](CCCNC(=N)N)C(=O)N[C@@H](CC(=O)O)C(=O)N[C@@H](Cc1ccc(O)cc1)C(=O)N[C@H](C(=O)N[C@@H](CC(=O)O)C(=O)N[C@@H](CCCNC(=N)N)C(=O)N[C@@H](Cc1ccccc1)C(=O)N[C@@H](Cc1ccc(O)cc1)C(=O)N[C@@H](CCCCN)C(=O)N[C@H](C(=O)N[C@@H](CC(C)C)C(=O)O)[C@@H](C)O)C(C)C	nt	nt	nt	0%	2%
Cc1ccc(S(=O)(=O)Cc2ccc(C(=O)NCCc3ccccc3)o2)cc1	-4%	81*	-27	-8%	nt
Cc1c(C(=O)Nc2cccnc2)oc2ccc(Br)cc12	-3%	91*	9	-3%	nt
CC1=C(CCC(=O)O)c2cc3nc(cc4[nH]c(cc5[nH]c(cc1n2)c(C)c5C(C)O)c(C)c4C(C)O)C(C)=C3CCC(=O)O (stereo not drawn)	nt	nt	nt	0%	nt
COC(=O)CCCC1=CC2=CC(=O)C(C)(OC(=O)c3cccs3)C(=O)C2=CN1C1CCCCC1 (stereo not drawn)	25µM*	6	-26	1%	-2%[13.1 µM]
Cc1c(NC(=O)c2cnn3c(C(F)(F)F)cc(-c4ccco4)nc23)c(=O)n(-c2ccccc2)n1C	16µM*	-2	22	-10%	-2%
Cn1sc(=O)n(Cc2ccccc2)c1=O	nt	nt	nt	-14%	9%
COc1ccccc1NS(=O)(=O)c1cccc(C(=O)NN)c1	-1%	1	-2	?	-3%
COc1ccc(CCNC(=O)Cc2ccccc2)cc1OC	4%	3	-6	-10%	nt
CCN(CC)c1ccc(NC(=O)c2cc3ccccc3o2)c(C)c1	-2%	83*	-17	7%	2%
CCCCNc1c(-c2ccc(OC)c(SC3CCCCC3)c2)nc2cc(C)ccn12	32µM*	88*	6	nt	nt
Cc1cc(OCc2cc(C(=O)N(C)C3CCOC3)no2)cc(C)c1Cl (stereo not drawn)	13%	83*	9	?	nt
Cc1ccc(C(=O)C2OC(=O)C(C)(C)C(=O)C2(C)C)cc1 (stereo not drawn)	0%	4	-3	6.3µM*	9%
CCCCCCCCN=C(N)c1ccc(C(=O)OCC2CCCCC2)cc1	nt	nt	nt	?	21%
SMILES	AT treatment	TRPV1 agonist	TRPV1 PAM	Apoferritin bind	CBFb RUNX1 block
CC[C@@H](C)[C@H](NS(=O)(=O)c1cccc2ccccc12)C(=O)N[C@H](C=O)Cc1c[nH]c2ccccc12	nt	nt	nt	?	-26%
CCOC(=O)[C@H]1[C@H]2COc3ccc(OC)cc3[C@@H]2N2C(=O)c3ccccc3NC(=O)[C@@]12C	7%	100*	-7	nt	nt
O=C(Nc1cccc(C(F)(F)F)c1)Nc1cc(Cl)ccc1C(=O)O	nt	nt	nt	-21%	13%
CC(C)C1C(=O)N(S(C)(=O)=O)[C@H]2CCN(C(=O)/C=C/CN3CCCCC3)[C@@H]12 (stereo partly drawn)	nt	nt	nt	3%	0%
S=C(Nc1ccccc1Cl)N(Cc1ccccc1)Cc1ccccn1	5%	-9	132*	48%	?
O=C1C=C(Nc2ccccc2)C(=O)c2ccccc21	29%	26	-11	-15%	?
O=C(Nc1ccncc1)Nc1cccc(Cl)c1Cl	1%	?	-9	-14%	nt
O=C(Nc1ccc(-c2nc3cccnc3s2)cc1)c1cccnc1Cl	14µM*	4	4	-7%	2%
COc1ccc2c(c1)C(=O)[C@H](OC(=O)N[C@H](C)C1CCCCC1)[C@@H](c1ccc(OC)c(Br)c1)O2	nt	nt	nt	nt	-8%
COc1ccc(CCNc2nc(-c3cccnc3)nc3ccccc23)cc1OC	1%	86*	-19	-11%	nt
COc1ccc(C2=NN(C(=O)CCC(=O)O)C(c3ccccc3)C2)cc1 (stereo not drawn)	4%	1	14	-11%	nt
C=C[C@@]1(C)CC[C@H]2C(=CC[C@@H]3[C@]2(C)CCC[C@@]3(C)C(=O)O)C1	nt	nt	nt	7%	19%
C=C[C@@H](C1=CC(=O)C(OC)=C(OC)C1=O)c1ccccc1	nt	nt	nt	nt	-11%
CCc1ccc(/C=C2/SC(N3CCOCC3)=NC2=O)cc1	-14%	85*	-2	-8%	2%
COc1ccc(/C=C/c2ccccc2)cc1C1C2C=CCC(C)C2C(=O)N1Cc1ccccc1 (stereo not drawn)	nt	nt	nt	-2%	9%
